Bioassay records: PubChem BioAssay, National Center for Advancing Translational Sciences (NCATS)
Shown are actives, neighbours in structure and some others; about 18% of the full set was active somewhere.
VDR inhibitor: blocks the human vitamin D receptor; VDR-SRC2-3 peptide fluorescence polarization, 2 h; Potency, µM, usual class: inhibitors; actives 0.93% (n = 400,000); AID 504847
Target sequence (P11473 whole entry, looked up): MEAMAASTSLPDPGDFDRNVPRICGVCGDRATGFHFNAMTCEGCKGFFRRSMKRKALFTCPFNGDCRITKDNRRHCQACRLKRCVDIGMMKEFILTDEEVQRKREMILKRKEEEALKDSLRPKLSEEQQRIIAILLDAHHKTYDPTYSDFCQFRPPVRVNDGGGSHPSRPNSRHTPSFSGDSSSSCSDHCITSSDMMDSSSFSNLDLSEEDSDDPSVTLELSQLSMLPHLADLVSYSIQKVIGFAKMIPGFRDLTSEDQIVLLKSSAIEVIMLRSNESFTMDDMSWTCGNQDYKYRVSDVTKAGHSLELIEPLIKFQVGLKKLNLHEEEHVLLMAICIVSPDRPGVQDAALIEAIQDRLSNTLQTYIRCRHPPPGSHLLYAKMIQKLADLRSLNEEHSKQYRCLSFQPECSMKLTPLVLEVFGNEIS
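VDR–SRC2-3 interaction, FP format. Cmpds 23 nl via pintool, brief spin, 2 h ambient incubation.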
TDP1 block: inhibitors of human tyrosyl-DNA phosphodiesterase TDP1; Q9NUW8; recombinant TDP1, AlphaScreen DNA substrate cleavage; Potency, µM (top dose mostly 130 µM), hits mostly inhibitors; actives 0.28% (n = 350,000); also: nearly all actives have a fitted effect of over 40% in size
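Tdp1 1 nM final; 15 min RT w/ cpd; substrate 15 nM, 5 min; beads 10 ug/ml, 10 min; AlphaScreen read. Neg ctrl: no enzyme.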
PLK1 PBD inh: blocks phosphopeptide binding to human PLK1 polo-box domain. P53350. Plk1 PBD binding of FITC phosphopeptide, fluorescence polarization. Potency, µM, actives largely listed as inhibitors. actives 2.8% (n = 360,000); also: series mostly up to about 57 µM; nearly all actives have a fitted effect of over 65% in size
GCN5L2 inh: GCN5L2 (KAT2A) acetyltransferase inhibition; Q92830; GCN5L2 HAT assay, ThioGlo1 CoA-SH fluorescence; Potency, µM (highest dose often 58.9 µM), usual class: inhibitors; actives 0.21% (n = 390,000)
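Titration-based screen in which CoA formation is detected via maleimide probe ThioGlo1 (50uM) turning fluorescent on thiol reaction; substrates H3(1-25) 75uM and acetyl-CoA 70uM, GCN5L2 20nM, 20 min incubation at room temperature.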
DT40 TDP1 CPT: growth inhibition of DT40 Tdp1-/-;hTDP1 cells with camptothecin (screen for TDP1 inhibitors); chicken DT40 Tdp1-/-;hTDP1 cells + 20 nM CPT, ATP luminescence, 48 h; Potency, µM (doses to about 46.2 µM), most hits filed as inhibitors; actives 12% (n = 420,000); AID 686979; also: nearly all actives have a fitted effect of over 55% in size
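Chicken DT40 Tdp1-/- cells complemented with human TDP1, 400 cells/well, exposed to compounds plus 20 nM camptothecin for at least 48 h at 37 C; viability read as ATP content by CellTiter-Glo luminescence.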
DT40 TDP1 no CPT: qHTS for Inhibitors of human tyrosyl-DNA phosphodiesterase 1 (TDP1): qHTS in cells in absence of CPT; actives 15% (n = 420,000); DT40 Tdp1-/- hTDP1 cells, no CPT, ATP luminescence, 48 h; AID 686978, 2013; Potency, µM (series often up to 46.2 µM), actives largely listed as inhibitors; also: nearly all actives have a fitted effect of over 55% in size
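Camptothecin absent (DMSO only). Human TDP1-complemented DT40 knockout cells, 400 cells/well, 37 °C for minimum 48 hr; ATP measured via CellTiter-Glo, 30 min dark incubation, luminescence.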
Hits are given with their value. Calls follow the shape of the dose curve; as a rule, active = well fitted curve in the direction sought with a large enough effect; inconclusive = small, poorly fitted or top-dose-only effect, or another doubt; inactive = no such curve, though single readings can be large; an effect the other way counts as inactive or inconclusive.

`CCOc1ccc2c(c1)c1nnc(SCC3CCCO3)nc1n2C` (stereo not given) gave VDR inhibitor inactive, TDP1 block inactive, PLK1 PBD inh 26.7µM, GCN5L2 inh inactive, DT40 TDP1 CPT inconclusive and DT40 TDP1 no CPT inconclusive.
`O=C1NCC(Nc2ccc(Br)cc2)C(=O)N1` (stereo not given) gave VDR inhibitor inactive, PLK1 PBD inh inactive, DT40 TDP1 CPT inactive and DT40 TDP1 no CPT inactive.
For O=c1[nH]c(-c2ccc(F)cc2)nc2c1sc(=S)n2-c1ccccc1 the results were VDR inhibitor inactive, TDP1 block inactive, PLK1 PBD inh inconclusive, GCN5L2 inh inactive, DT40 TDP1 CPT inconclusive and DT40 TDP1 no CPT 6.5µM.
For COC(=O)c1ccc(Cn2nnc3ccccc3c2=O)o1 the results were VDR inhibitor inactive, TDP1 block inactive, PLK1 PBD inh inactive, GCN5L2 inh inactive, DT40 TDP1 CPT inactive and DT40 TDP1 no CPT inactive.
NC(=O)CSc1nnc(-c2ccccn2)n1Cc1ccco1 was read as VDR inhibitor inactive, TDP1 block inactive, PLK1 PBD inh inactive, GCN5L2 inh inactive, DT40 TDP1 CPT inactive and DT40 TDP1 no CPT inactive.
Screening Cc1cc(/C=C2\SC(=S)NC2=O)c(C)n1-c1cccc(O)c1 returned VDR inhibitor inactive, TDP1 block inactive, PLK1 PBD inh inconclusive, GCN5L2 inh inactive, DT40 TDP1 CPT inactive and DT40 TDP1 no CPT inactive.
For CC1CC(C)(C)CC2(C1)NC(=O)N(CC(=O)N1CCN(S(=O)(=O)c3cccs3)CC1)C2=O (stereo not given) the results were VDR inhibitor inactive, TDP1 block inactive, PLK1 PBD inh inactive, GCN5L2 inh inactive, DT40 TDP1 CPT inconclusive and DT40 TDP1 no CPT inconclusive.
Screening Cc1ccc(CN2CCN(Cc3ccccc3C(F)(F)F)CC2)cc1 returned VDR inhibitor inactive, PLK1 PBD inh inactive, GCN5L2 inh inactive, DT40 TDP1 CPT inconclusive and DT40 TDP1 no CPT inconclusive.
For Cc1ccc(-c2nc3ncccc3o2)cc1NC(=O)COc1ccc(C(C)C)cc1 the results were VDR inhibitor inactive, GCN5L2 inh inactive, DT40 TDP1 CPT inconclusive and DT40 TDP1 no CPT 16µM.
For CCN(CC)C(=O)CC(c1ccccc1)c1ccco1 (stereo not given) the results were VDR inhibitor inactive, TDP1 block inactive, PLK1 PBD inh inactive, GCN5L2 inh inactive, DT40 TDP1 CPT inactive and DT40 TDP1 no CPT inactive.
COc1ccc2c(CNCCc3ccccc3)c(C(=O)O)n(Cc3cccc(F)c3)c2c1 was read as VDR inhibitor inactive, TDP1 block inactive, GCN5L2 inh inactive, DT40 TDP1 CPT inconclusive and DT40 TDP1 no CPT 18.4µM.
Screening CN(C(=O)c1ccc(NC(=O)Cc2cccc(NC(=O)C3CCCN(C(=O)CCc4ccccc4)C3)c2)cc1)C1CCCC1 (stereo not given) returned VDR inhibitor inactive, TDP1 block inactive, PLK1 PBD inh inactive, GCN5L2 inh inactive, DT40 TDP1 CPT 29µM and DT40 TDP1 no CPT inconclusive.
Screening CCS(=O)(=O)N1Cc2ccccc2CC1C(=O)Nc1nc2c(C)cccc2s1 (stereo not given) returned VDR inhibitor inactive, TDP1 block inactive, PLK1 PBD inh inactive, GCN5L2 inh inactive, DT40 TDP1 CPT inactive and DT40 TDP1 no CPT 26µM.
`CCOC(=O)c1cccc(NC(=O)c2cc3c(Cl)nc4ccc(C)cc4c3s2)c1` gave VDR inhibitor inactive, TDP1 block inactive, GCN5L2 inh inactive, DT40 TDP1 CPT inconclusive and DT40 TDP1 no CPT inconclusive.
`CC(C)(C)NC(=O)CCN1CCOCC1` gave VDR inhibitor inactive, TDP1 block inactive, PLK1 PBD inh inactive, GCN5L2 inh inactive, DT40 TDP1 CPT inactive and DT40 TDP1 no CPT inactive.
